In PubChem BioAssay (NCI):
Compounds without any hit were thinned out: in the full panel of roughly 83,000, 20% have a hit.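 Growth was measured after 48 h exposure to one concentration of compound in 96-well plates. Values under 10 count as active.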 Activity calls are given as the source filed them.

Test system: MDA-MB-468 breast
Assay: NCI-60 one-dose screen, 48 h (100 = growth as untreated, 0 = no growth, -100 = all killed)
Conditions: 10 µM unless noted

Structure (SMILES)	growth
COc1ccc(-c2cc(-c3ccc(OC)c(OC)c3)nc(SCCCC(=O)NO)n2)cc1	-30.7% (active)
C=C(c1ccc(C(=O)O)c(F)c1)c1cc2c(cc1C)C(C)(C)C=CC2(C)C	93.8% (inactive)
N#Cc1c(-c2ccc(C(F)(F)F)cc2)cc(NCC2CCS(=O)(=O)CC2)n2c1nc1ccccc12	78.1% (inactive)
Nn1c(CN2CCN(c3cc4c(cc3F)c(=O)c(C(=O)O)cn4C3CC3)CC2)n[nH]c1=S	99.2% (inactive)
Clc1ccc(Nc2ccnc(N3CCN(c4ccnc5cc(Cl)ccc45)CC3)n2)cc1	39.4% (inactive)
CCN(CC)c1ccc2c(c1)Oc1nc(N)c(C#N)c(N)c1C2Sc1ccc(SC)cc1 (stereo not drawn)	-37.4% (active)
CCOC(=O)C#Cc1c(C(=O)OCC)nnn1[C@@H]1O[C@H](COC(C)=O)[C@@H](OC(C)=O)[C@H]1OC(C)=O	61.5% (inactive)
N[C@H]1CN(C(=O)c2cc3cc(Br)c(F)c(F)c3[nH]2)C[C@@H]1O	106% (inactive)
C[n+]1c2ccccc2c(NC2CCNCC2)c2[nH]c3ccccc3c21	-72.5% (active)
O=c1c(/C=C/c2c(O)ccc3ccccc23)nnc2sc(-c3cccc([N+](=O)[O-])c3)nn12	40.9% (inactive)
Cc1cc(N2CCOCC2)nc(N(CCNc2ccnc3cc(Cl)ccc23)Cc2ccco2)n1	23.5% (inactive)
CCN(CC)CCOc1ccc(C(=C(C)c2ccc(OC)cc2)c2ccc(OCCN(CC)CC)cc2)cc1	-70.1% (active)
CC1(C)CC2=C3C=C[C@@H]4[C@@]5(C)CCC(=O)C(C)(C)[C@@H]5CC[C@@]4(C)[C@]3(C)CC[C@@]2(C(=O)O)C[C@H]1O	40.3% (inactive)
